Screening results (PubChem)
In the library only some 1.9% were active in any assay of this set; here they are far more common.
Ba/F3 V617F tox – loss of viability in JAK2V617F-driven Ba/F3 cells; Ba/F3 EpoR-JAK2V617F viability, ATP luminescence; inhibition, % at 5.6 µM; 1.1% of 220,000 active;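 active = inhibition above the campaign mean plus 3 SD over all tested compounds, cut at about 24% in these data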;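 note: cytokine-independent growth of Ba/F3 cells driven by EpoR plus mutant JAK2; 0% = DMSO-treated cells and 100% = JAK inhibitor I control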
BaF3 tox – parental Ba/F3 viability inhibition as JAK2V617F counter-screen; CellTiter-Glo ATP luminescence; inhibition, % at 5.6 µM; 1.1% of 220,000 active; AID 1486;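 active = inhibition above a per-campaign cutoff, the mean inhibition of all tested compounds plus 3 SD, cut at about 27% in these data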;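 note: 0% = DMSO wells and 100% = JAK Inhibitor I control wells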
KLF5 inh – kruppel-like factor 5 inhibition; DLD-1 KLF5 promoter-luciferase reporter, luminescence; inhibition, % at 5 µM; 0.23% of 290,000 active; AID 1700;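 active = inhibition above a per-plate limit of that plate's mean compound inhibition plus 3 SD, cut at about 60% in these data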;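 note: 0% = DMSO wells and 100% = LY294002 at 200 µM; higher means less KLF5 promoter-driven luciferase light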
IEC-6 tox-1 – kills IEC-6 intestinal cells in KLF5 counter-screen | IEC-6 cytotoxicity, luminescence viability | inhibition, % at 5 µM | 0.78% of 290,000 active | AID 1825;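 note: 0% = plate median of test compound wells and 100% = cytotoxic reference compound wells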
APP 5UTR inh – APP translation inhibition; inhibition, % at 2 µM; SH-SY5Y APP 5'UTR-luciferase reporter, luminescence; 0.82% of 190,000 active; AID 1285;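 active = inhibition above a set limit, derived from the sample mean plus 3 SD, cut at about 45% in these data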
KLF5 confirm – confirmation of KLF5 inhibitors. shares compounds with KLF5 inh. DLD-1 KLF5 promoter firefly luciferase reporter, luminescence. inhibition, % at 4 µM. 79% of 610 active;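 active = inhibition above a set limit taken from the earlier primary screen, cut at about 63% in these data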;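 note: 0% = DMSO wells and 100% = LY294002 at 200 µM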
IEC-6 tox-2 – counter-screen for KLF5 inhibitors: cytotoxicity in rat IEC-6 cells; AID 1905; shares compounds with KLF5 inh; 56% of 610 active; IEC-6 rat intestinal cells, viability luminescence; inhibition, % at 4 µM; in the data active = inhibition above about 23%;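 note: cells exposed to compounds for 48 hours before viability read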
IEC-6 cytotox cf – confirmation of cytotoxic compounds in rat IEC-6 intestinal epithelial cells | shares compounds with IEC-6 tox-1 | inhibition, % at 5 µM | AID 1907 | IEC-6 rat intestinal epithelial viability, luminescence | 63% of 1,900 active;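 note: 0% = vehicle and 100% = reference cytotoxic drug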
An asterisk follows results filed as active. Cut-off read from the data, not from the text of the source, unless noted: active = inhibition above about 22%; inactive = the rest.

Results for O=C(Nc1ccc2c(c1)OCO2)Nc1ccc2c(c1)OCO2 ?
Ba/F3 V617F tox: 1.0; BaF3 tox: 4.8; KLF5 inh: -81.3; IEC-6 tox-1: -3.4; APP 5UTR inh: -135.6

How did COC(=O)c1sc(N)c(C(=O)OC)c1COC(=O)c1c(C)noc1C do in these assays?
Ba/F3 V617F tox: 71.0*; BaF3 tox: 72.9*; KLF5 inh: 68.1*; IEC-6 tox-1: 66.5*; APP 5UTR inh: 43.0; KLF5 confirm: 42.0; IEC-6 tox-2: 35.0*; IEC-6 cytotox cf: 41.7*

What do the screens show for `COCCOC(=O)c1[nH]c2c(c1C)C(=O)CC(c1cccs1)C2` (stereo not given)?
Ba/F3 V617F tox: 74.1*; BaF3 tox: 74.8*; KLF5 inh: 71.0*; IEC-6 tox-1: 78.7*; APP 5UTR inh: 85.4*; KLF5 confirm: 73.0*; IEC-6 tox-2: 59.3*; IEC-6 cytotox cf: 54.8*

How did COc1cc(C(=O)N/N=C/c2sccc2C)cc(OC)c1OC do in these assays?
Ba/F3 V617F tox: 80.4*; BaF3 tox: 84.5*; KLF5 inh: 70.2*; IEC-6 tox-1: 88.6*; APP 5UTR inh: 91.9*; KLF5 confirm: 85.8*; IEC-6 tox-2: 63.0*; IEC-6 cytotox cf: 65.1*

Results for COc1ccc2[nH]c3c(C)c4ccncc4c(C)c3c2c1 ?
Ba/F3 V617F tox: 65.1*; BaF3 tox: 59.9*; KLF5 inh: 74.8*; IEC-6 tox-1: 73.5*; KLF5 confirm: 76.8*; IEC-6 tox-2: 59.0*; IEC-6 cytotox cf: 58.2*

How did COC(=O)Nc1ccc(N2CCOCC2)c(S(=O)(=O)N2CCOCC2)c1 do in these assays?
KLF5 inh: -12.7; IEC-6 tox-1: 3.9

Results for O=C(N/N=C/c1ccccc1O)c1ccc2c(c1)OCO2 ?
KLF5 inh: 71.9*; IEC-6 tox-1: 76.4*; KLF5 confirm: 4.4; IEC-6 tox-2: 12.0; IEC-6 cytotox cf: 18.7

What do the screens show for `CN1Cc2cc(C(=O)c3cc(Cl)cc(CSc4ncccn4)c3O)cnc2NC1=O`?
Ba/F3 V617F tox: 70.8*; BaF3 tox: 74.8*; KLF5 inh: 75.2*; IEC-6 tox-1: 72.9*; APP 5UTR inh: 95.5*; KLF5 confirm: 84.9*; IEC-6 tox-2: 59.2*; IEC-6 cytotox cf: 66.2*

Results for N#Cc1ccc(-c2cccs2)nc1SCc1cccnc1 ?
Ba/F3 V617F tox: 73.2*; BaF3 tox: 69.1*; KLF5 inh: 62.4*; IEC-6 tox-1: 78.7*; KLF5 confirm: 74.7*; IEC-6 tox-2: 63.9*; IEC-6 cytotox cf: 64.2*

How did Cc1ccc(CNC(=O)c2ccc(Cn3cc(-c4ccc(C)cc4)nc3-c3ccncc3)cc2)cc1 do in these assays?
KLF5 inh: -86.1; IEC-6 tox-1: 11.1

How did CCOc1ccc(-c2cc(N3C(=O)Nc4ccccc4N3O)n[nH]2)cc1 do in these assays?
Ba/F3 V617F tox: 75.5*; BaF3 tox: 77.2*; KLF5 inh: 68.7*; IEC-6 tox-1: 70.2*; APP 5UTR inh: 24.6; KLF5 confirm: 2.0; IEC-6 tox-2: 18.8; IEC-6 cytotox cf: 2.2

How did COc1ccc(CCNS(=O)(=O)c2ccc(N3CCCC3=O)cc2)cc1 do in these assays?
Ba/F3 V617F tox: -3.4; BaF3 tox: 3.2; KLF5 inh: -41.6; IEC-6 tox-1: -1.8; APP 5UTR inh: -5.3

What do the screens show for `Cc1ccc(S(=O)(=O)CCC(O)c2ccc(Cl)cc2)cc1` (stereo not given)?
KLF5 inh: 0.4; IEC-6 tox-1: 0.9

What do the screens show for `N#Cc1c(NC(=O)c2ccccc2)sc2c1CCCCC2`?
Ba/F3 V617F tox: -3.1; BaF3 tox: 2.4; KLF5 inh: -163.2; IEC-6 tox-1: 2.5; APP 5UTR inh: -198.2

Results for Cc1ccc2nc(/C(C#N)=C/c3ccc(-c4ccccc4C(=O)O)o3)[nH]c2c1 ?
KLF5 inh: -28.6; IEC-6 tox-1: -9.3

What do the screens show for `CCCSc1nnc(CNS(=O)(=O)c2ccc(C)cc2)n1C`?
KLF5 inh: -41.0; IEC-6 tox-1: -5.7

How did CCOC(=O)CNC(=O)Cn1cnc2c(nnn2-c2ccccc2)c1=O do in these assays?
KLF5 inh: 3.4; IEC-6 tox-1: 0.1

Results for CC(=O)N1c2ccc(S(=O)(=O)NCC3CCC(C(=O)NCc4ccccc4)CC3)cc2CC1C (stereo not given) ?
KLF5 inh: -24.3; IEC-6 tox-1: 0.7

What do the screens show for `CCN(CC)c1nc(Nc2ccc([N+](=O)[O-])cc2)nc(N(CC)CC)n1`?
KLF5 inh: -37.0; IEC-6 tox-1: 2.6

How did COc1cc(-c2noc(C)c2-c2ccc(N(C)C)nc2)cc(OC)c1OC do in these assays?
KLF5 inh: 75.7*; IEC-6 tox-1: 92.6*; KLF5 confirm: 84.7*; IEC-6 tox-2: 81.5*; IEC-6 cytotox cf: 58.7*

How did CC(=O)Nc1cccc(NC(=O)c2ccco2)c1 do in these assays?
Ba/F3 V617F tox: -1.3; BaF3 tox: 5.6; KLF5 inh: 11.2; IEC-6 tox-1: -2.5; APP 5UTR inh: -7.7

How did CC(=O)Nc1c2c(nn1-c1ccc(Cl)cc1)CSC2 do in these assays?
KLF5 inh: -3.6; IEC-6 tox-1: 0.7

How did O=C(Cc1n[nH]c(=O)c2ccccc12)OCC(=O)c1ccc2c(c1)OCCO2 do in these assays?
Ba/F3 V617F tox: 83.5*; BaF3 tox: 82.2*; KLF5 inh: 77.0*; IEC-6 tox-1: 89.4*; APP 5UTR inh: 94.6*; KLF5 confirm: 65.4*; IEC-6 tox-2: 71.5*; IEC-6 cytotox cf: 60.3*

What do the screens show for `COC(=O)c1[nH]c2c(c1C)C(=O)CC(c1cccc(OC)c1)C2` (stereo not given)?
KLF5 inh: 78.2*; IEC-6 tox-1: 86.2*; KLF5 confirm: 89.0*; IEC-6 tox-2: 63.9*; IEC-6 cytotox cf: 61.5*

Results for O=C(CCc1nnc(CCc2ccccc2)o1)N1CCCC1c1nccs1 (stereo not given) ?
Ba/F3 V617F tox: 1.1; BaF3 tox: 6.0; KLF5 inh: -22.1; IEC-6 tox-1: -5.6; APP 5UTR inh: -1.2

Results for COC(=O)C1CC23C=CCN4CCC5(c6ccccc6NC15C2C)C43 (stereo not given) ?
KLF5 inh: 61.9*; IEC-6 tox-1: 87.6*; KLF5 confirm: 78.6*; IEC-6 tox-2: 59.2*; IEC-6 cytotox cf: 59.2*

How did COc1ccc(OC)c(NS(=O)(=O)c2ccc(N3CCCC3=O)cc2)c1 do in these assays?
Ba/F3 V617F tox: 79.3*; BaF3 tox: 81.2*; KLF5 inh: 82.9*; IEC-6 tox-1: 87.5*; APP 5UTR inh: 95.9*; KLF5 confirm: 82.8*; IEC-6 tox-2: 61.6*; IEC-6 cytotox cf: 53.2*
